# DT40 TDP1 CPT = growth inhibition of DT40 Tdp1-/-;hTDP1 cells with camptothecin (screen for TDP1 inhibitors); Potency, µM (titrated, usually from 46.2 µM), without a hit: at the top dose activity change, negative = growth inhibition, hits mostly inhibitors; chicken DT40 Tdp1-/-;hTDP1 cells + 20 nM CPT, ATP luminescence, 48 h; 12% of 420,000 active; AID 686979; also: potency is read from the fitted curve at half-maximal effect; % is scaled to controls: 0 for no effect and ±100 for the full control effect; nearly all actives have a fitted effect of over 55% in size
#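 Chicken DT40 Tdp1-/- cells complemented with human TDP1, 400 cells/well, exposed to compounds plus 20 nM camptothecin for at least 48 h at 37 C; viability read as ATP content by CellTiter-Glo luminescence.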
# HepG2 tox = kills HepG2 cells in TGF-b inhibitor counter-screen | HepG2 CAGA-GFP viability, ATP luminescence, 18 h | Potency, µM (top dose mostly 46.1 µM), for inactives: at the top dose activity change, negative = cytotoxicity, hits mostly cytotoxic | 0.76% of 410,000 active; also: potency is read from the fitted curve at half-maximal effect
#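 HepG2 CAGA-GFP cells (1000/well, DMEM with 1% FBS) received compound, then TGF-beta at 500 pg/mL final, and were incubated 18 hours at 37 degrees C. Viability was read by CellTiter-Glo luminescence. Media-only wells were set as complete cell-killing and DMSO as no toxicity.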
# IL1B secr inh = inhibitors of inflammasome signaling (IL-1 beta secretion); THP-1 LPS/ATP IL-1B secretion, AlphaLISA, 16 h; stronger effect = lower value; activity change, % at 57.5 µM; 4.7% of 360,000 active; AID 743279; in the data active = activity change below about -50%; inconclusive = mostly about -30% to -49%; also: % is scaled to controls: 0 for no effect and ±100 for the full control effect
#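 Secreted IL-1B measured by AlphaLISA bead assay after 16 h compound exposure of THP-1 cells; compounds (final up to 57.5 uM) added 1 h before LPS (250 ng/mL) and ATP (1.25 mM) stimulation; lower signal means less secretion.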
# TGFb SMAD3 inh = TGF-b pathway inhibition; Potency, µM (doses to about 46.1 µM), for inactives: at the highest dose activity, negative = inhibition, hits mostly inhibitors; 1.2% of 410,000 active; AID 588855; HepG2 CAGA-GFP TGF-b/SMAD3 reporter, GFP fluorescence, 18 h; TGF-beta stimulated, 500 pg/mL final; also: potency is read from the fitted curve at half-maximal effect; % is scaled to controls: 0 for no effect and ±100 for the full control effect; nearly all actives have a fitted effect of over 65% in size
#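 Inhibition of TGF-beta-driven CAGA-GFP reporter expression in HEPG2 cells is measured by cellular GFP fluorescence after 18 h stimulation with 500 pg/mL recombinant TGF-beta in 1% FBS medium at 37 degrees C.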
# DT40 TDP1 no CPT = qHTS for Inhibitors of human tyrosyl-DNA phosphodiesterase 1 (TDP1): qHTS in cells in absence of CPT | 15% of 420,000 active | DT40 Tdp1-/- hTDP1 cells, no CPT, ATP luminescence, 48 h | Potency, µM (top dose mostly 46.2 µM), for the others: at the top dose activity change, negative = growth inhibition, hits mostly inhibitors; also: potency is read from the fitted curve at half-maximal effect; % is scaled to controls: 0 for no effect and ±100 for the full control effect; nearly all actives have a fitted effect of over 55% in size
#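 Cells were dispensed at 400 per well, compounds added by pin tool, plates incubated ≥48 hr at 37 °C, then CellTiter-Glo added for 30 min at room temperature before luminescence reading. Line: DT40 Tdp1-/- complemented with hTDP1; camptothecin omitted.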
# TDP1 block = inhibitors of human tyrosyl-DNA phosphodiesterase TDP1; recombinant TDP1, AlphaScreen DNA substrate cleavage; Potency, µM (highest dose often 130 µM), for inactives: at the highest dose activity change, negative = inhibition, hits mostly inhibitors; 0.28% of 350,000 active; AID 485290; also: potency is read from the fitted curve at half-maximal effect; % is scaled to controls: 0 for no effect and ±100 for the full control effect; nearly all actives have a fitted effect of over 40% in size
# Target sequence (Q9NUW8 whole entry, looked up): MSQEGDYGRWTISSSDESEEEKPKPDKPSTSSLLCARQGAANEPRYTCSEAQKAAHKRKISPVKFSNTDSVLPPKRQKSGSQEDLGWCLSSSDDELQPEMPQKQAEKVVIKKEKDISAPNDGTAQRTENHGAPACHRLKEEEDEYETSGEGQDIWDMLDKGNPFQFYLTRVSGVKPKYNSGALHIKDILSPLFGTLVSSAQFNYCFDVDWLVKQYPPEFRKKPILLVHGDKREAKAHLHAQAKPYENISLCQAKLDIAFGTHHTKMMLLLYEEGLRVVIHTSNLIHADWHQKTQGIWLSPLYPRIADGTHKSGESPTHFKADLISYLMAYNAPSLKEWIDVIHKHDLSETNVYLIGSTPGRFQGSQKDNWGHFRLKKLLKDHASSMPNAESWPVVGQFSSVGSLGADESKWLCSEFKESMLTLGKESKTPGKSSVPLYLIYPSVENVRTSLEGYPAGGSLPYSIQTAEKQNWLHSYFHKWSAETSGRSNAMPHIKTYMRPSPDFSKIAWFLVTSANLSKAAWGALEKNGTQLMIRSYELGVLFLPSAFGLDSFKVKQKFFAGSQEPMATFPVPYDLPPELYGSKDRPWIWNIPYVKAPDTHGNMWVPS
#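 Steps: enzyme plus compound, 15 min RT; add biotin/phosphotyrosine-FITC oligonucleotide (15 nM final), react 5 min; add donor/acceptor beads (10 ug/ml final), 10 min; read AlphaScreen. Tdp1 at 1 nM final.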
# Starred values were filed as active, the others as inactive; ? = inconclusive; . = no result shown; ! = repeats disagree; [ ] = another dose, or the depositor's remark. Compounds with a hit are over-represented: about 19% of the library has one in this group of screens. Unless noted, calls follow the shape of the dose curve; as a rule, active = well fitted curve in the direction sought with a large enough effect; inconclusive = small, poorly fitted or top-dose-only effect, or another doubt; inactive = no such curve, though single readings can be large; an effect the other way counts as inactive or inconclusive.
SMILES,DT40 TDP1 CPT,HepG2 tox,IL1B secr inh,TGFb SMAD3 inh,DT40 TDP1 no CPT,TDP1 block
CCC(=O)N1c2ccccc2CC1C(=O)NCCN1CCN(c2ccccc2F)CC1 (stereo not given),?,-28%,.,-1%,?,-4%
CC1CCN(S(=O)(=O)c2ccc3c(c2)N(CC(=O)NCc2ccccc2)C(=O)CO3)CC1,.,-6%,.,9%,.,4%
O=C1C(=O)c2ncccc2-c2cccnc21,6µM*,.,.,.,5.3µM*,.
Cc1ccc(CC(=O)Nc2ccc(S(=O)(=O)N3CCOCC3)cc2)cc1,-8%,-3%,13,1%,-15%,.
CCN(CC)CCCNC(=O)c1cc(Nc2ccc(OC)cc2OC)nc2ccccc12,?,-7%,-6,15%,?,.
CN(CC(=O)Nc1cccc(F)c1)C(=O)c1cn(-c2ccccc2)nc1-c1ccc(Cl)cc1,?,-39%,-60*,?,?,0%
O=C(CC(=O)c1ccccc1)CC(O)(C=Cc1ccccc1)c1ccccc1 (stereo not given),21µM*,-11%,-10,-11%,16µM*,.
COc1ccc(OC)c2c(C)cc(N3CCCCCC3)nc12,?,-30%,-11,?,9.2µM*,.
CCC1=C2CC[C@H]3C(=O)N(CC(=O)OC)C(=O)[C@H]3[C@H]2[C@@]2(C)C(=O)N(Cc3ccccc3)C(=O)N2C1=O,.,.,.,.,.,4%
CC(NC(=O)c1cc2c(=O)n3ccccc3nc2n(CC2CCCO2)c1=N)c1ccccc1 (stereo not given),-29%,-2%,21,25%,?,4%[0.0935 µM]
CC1(O)CC(c2ccc(Cl)cc2)=NN1C(=O)c1ccc([N+](=O)[O-])cc1 (stereo not given),21µM*,-38%,-88*,?,18µM*,-5%
COc1ccccc1-n1c(SCC(=O)NCc2ccc3c(c2)OCO3)nc2cc([N+](=O)[O-])ccc21,4.1µM*,6%,?,3%,21µM*,8%
CCOC(=O)C1CCN(Cc2cccc(OCc3ccccc3)c2)CC1,-16%,-3%,27,-12%,-4%,.
CC(C)(C)CC(C)(C)NCC(O)COc1c(F)cc(Br)cc1F (stereo not given),?,-98%,?,?,23µM*,2%
CCN(CC)S(=O)(=O)c1ccc(C)c(NC(=S)NC2CCCCC2)c1,?,-17%,24,-1%,15µM*,4%
O=S1(=O)CC(N2CCN(CCO)CC2)CN1Cc1cn(Cc2ccccc2)nn1 (stereo not given),-2%,.,56,.,-21%,.
COc1cccc(-n2cc(C(=O)Nc3cccc(C(F)(F)F)c3)c3ccccc3c2=O)c1,16µM*,-28%,.,?,?,9%
CC1(C(=O)NCC(F)(F)F)CCN1C(=O)Cc1ccc(-c2ccccc2)cc1 (stereo not given),15µM*,-18%,6,0%,?,.
C=CCn1c(SCC(=O)O)nnc1-c1cccc(Cl)c1,-19%,3%,13,0%,?,0%
Cc1ccccc1-n1nc2c(c1NC(=O)C(C)(C)C)CS(=O)(=O)C2,9%,1%,0,3%,17%,.
C=CCN(c1ccccc1)S(=O)(=O)c1cccc(C(=O)N2CCCC2)c1,16µM*,-6%,7,-29%,18µM*,4%
O=C(NCC1CCCCC1)c1ccc(=O)[nH]c1,7%,4%,38,2%,-1%,.
Fc1ccccc1CNCc1ccc2c(c1)OCO2,-15%,2%,-4,25%,-21%,.
COC(=O)C1=C(C)NC(=O)NC1c1cn(-c2ccccc2)nc1-c1ccc(OC)c(Cl)c1 (stereo not given),?,-2%,.,?,21µM*,7%
COc1ccc(CCNC(=O)c2cc(S(=O)(=O)N3CCCCC3)c[nH]2)cc1OC,-21%,-5%,24,0%,-8%,.
SMILES,DT40 TDP1 CPT,HepG2 tox,IL1B secr inh,TGFb SMAD3 inh,DT40 TDP1 no CPT,TDP1 block
COc1ccccc1NC(=O)C(C)OC(=O)C1CCN(S(=O)(=O)c2ccccc2C(F)(F)F)CC1 (stereo not given),-14%,-6%,23,1%,4%,.
O=C(Cn1c(=O)n2nc(-c3cccc(F)c3)nc2c2ccccc21)N1CCN(c2ccccc2F)CC1,-12%,12%,.,1%,?,0%
Cc1ccc(CNC(=O)Cn2c(=O)cc(C)c3c(C)nn(-c4cccc(F)c4)c32)cc1,2%,-15%,.,-14%,-1%,6%
CCOc1ccc(-c2c(C)nn3c(C)c(C(=O)NCCc4ccc(C)cc4)cnc23)cc1OCC,?,-4%,.,-24%,?,7%
COCCCC1CCN(C(=O)CCc2nnc(CCCCc3ccccc3)o2)CC1,?,-5%,6,-16%,15µM*,-1%
COc1ccc(CNC(=O)COC(=O)c2cccs2)cc1,27%,-6%,33,4%,2%,-16%
CS(=O)(=O)Nc1cccc(-c2cc(NC=O)c3ncc(-c4ccc(F)cc4)n3c2)c1,23µM*,7%,34,?,?,.
CCCCNC(=O)c1nn2c(C(F)(F)F)cc(-c3ccccc3)nc2c1Br,?,-1%,-5,37%,21µM*,.
OCC(Cc1ccccc1)Nc1c2ccccc2nc2ccccc12 (stereo not given),?,-6%,-52*,?,16µM*,-3%
O=C(Nc1ccc(C(O)c2ccccc2)cc1)[C@@H]1O[C@H](CO)[C@H](O)[C@H](O)[C@H]1O (stereo not given in full),-3%,-18%,33,-5%,-8%,.
COc1cccc(CC2(CO)CCN(CC3=CC[C@H]4C[C@@H]3C4(C)C)CC2)c1,?,-23%,-55*,-18%,?,3%
CCN(CC)C(=O)CSc1cn(CC(=O)N2CCCCCC2)c2ccccc12,?,-14%,.,0%,-27%,-3%
